The record followed here is PubChem BioAssay.

Activity calls are given as the source filed them.

Assay [1] deals with Albumin (Bos taurus) (UniProt P02769). Briefly: bovine serum albumin binders on microarray, profiling panel, artefact control for SMM control protein annotation, biochemical, small-molecule microarray, Alexa647 label, 635/667 nm fluorescence (AID 1118).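 Note: score merges 667 nm emission intensity and signal-to-noise per printed compound spot.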 As to conditions: BSA-A647 binding, fluorescence 635 nm, higher = more signal.
The nature of assay [2]: small-molecule microarray binders of probe aXIP, primary screen, biochemical, NeuroSMM set, 635/667 nm fluorescence (AID 1119).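 Note: probe is the protein aXip251-270 applied at 1 µg/mL to compound-printed slides; binding of probe to printed compounds measured as 667 nm fluorescence plus signal to noise.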 The following applies: higher = more signal, called active from +8 up or from −8 down.
Assay [3] can be described thus: small-molecule binders of probe aNOTCH3, primary screen, biochemical, small-molecule microarray, 635/667 nm fluorescence (AID 1120).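 Note: probe is a biotin-tagged antibody raised against NOTCH3 rather than NOTCH3 protein; score merges spot fluorescence near 667 nm with spot signal to noise.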 As to conditions: higher = more signal.
Assay [4] can be described thus: small-molecule binders of probe aNOTCH2, primary screen, biochemical, small-molecule microarray, 635/667 nm fluorescence (AID 1121).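 Note: score merges feature fluorescence read at 667 nm with its signal to noise.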 As to conditions: higher = more signal.
The target of assay [5] is Carbonic anhydrase 2 (Homo sapiens) (UniProt P00918). The assay can be described thus: CAII small-molecule binders, profiling panel, biochemical, small-molecule microarray, Alexa647-labelled CAII (AID 1122). As to conditions: CAII-A647 binding fluorescence, higher = more signal.
Assay [6] is described as follows: COS7 lysate on small-molecule microarray, probe aHis, 635 nm (AID 1123).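 Note: z-score combines 667nm fluorescence intensity with signal-to-noise per printed compound spot.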 As to conditions: COS7 cell lysate, fluorescence, higher = more signal.
The nature of assay [7]: compound binding in COS7 lysate, probe aLAP1, primary screen, cell lysate, small-molecule microarray (AID 1124).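 Note: lysate comes from COS7 cells expressing LAP1 and is applied at 0.3 µg/mL; score merges spot fluorescence near 667 nm with signal-to-noise over triplicate slides.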 The following applies: probe aLAP1, fluorescence, higher = more signal.
Assay [8] concerns Sam68 (KHDRBS1). Briefly: Sam68 small-molecule binders, primary screen, biochemical, small-molecule microarray, 635 nm fluorescence (AID 1125).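 Note: score merges 667 nm channel intensity with signal to noise over triplicate slides.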 As to conditions: small-molecule microarray binding, higher = more signal.
Assay [9] concerns Chordin-like protein 2 (CHRDL2). Briefly: CHRDL2 small-molecule binders, primary screen, biochemical, small-molecule microarray, 635 nm fluorescence (AID 1126).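 Note: printed compound slides probed with Chrdl2 protein at 4 µg/mL for 1 h at 4 C; score merges 667 nm emission intensity with signal to noise over three replicate slides.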 The following applies: small-molecule microarray binding, fluorescence 635 nm; higher = more signal.
For assay [10], the target named is Concanavalin-A (Canavalia ensiformis) (UniProt P02866). Briefly: ConA small-molecule binders, primary screen, artefact control for SMM control protein annotation, biochemical, small-molecule microarray, Alexa647 label, 635 nm (AID 1127).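 Note: z combines 667 nm emission intensity with signal-to-noise across three replicate slides.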 The following applies: ConA-A647 binding fluorescence, higher = more signal.
Assay [11] can be described thus: anti-His antibody binders, primary screen, artefact control for SMM control protein annotation, biochemical, small-molecule microarray, 635 nm fluorescence (AID 1128).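 Note: score merges feature fluorescence with signal-to-noise for each printed compound spot.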 The following applies: anti-His Alexa647 antibody binding, higher = more signal.
The test system of assay [12] is Human papillomavirus type 1a E7 protein (residues 1-88). The assay can be described thus: HPV1a E7 small-molecule binders, primary screen, biochemical, small-molecule microarray, residues 1-88, 635 nm (AID 1129). As to conditions: small-molecule microarray binding, fluorescence 635 nm; higher = more signal.
Assay [13] has as its target Focal adhesion kinase 1 (Homo sapiens) (UniProt Q05397). The assay can be described thus: small-molecule microarray binders of FAK, primary screen, biochemical, 635/667 nm fluorescence, BSA, DTT (AID 1130).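 Note: composite of spot emission at 667 nm and signal to noise over triplicate slides.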 As to conditions: PTK2 binding, 635 nm fluorescence, higher = more signal.
Assay [14] has as its system Fibrinogen (Alexa647-labelled). Briefly: fibrinogen binders on compound microarrays, profiling panel, artefact control for SMM control-protein annotation, biochemical, small-molecule microarray, 635/667 nm fluorescence (AID 1131).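 Note: z-score merges 667 nm fluorescence with per-spot signal-to-noise over triplicate slides.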 The following applies: fibrinogen-A647 binding fluorescence, higher = more signal.
Assay [15] has as its target Follistatin (Homo sapiens) (UniProt P19883). The assay can be described thus: follistatin binders on small-molecule microarrays, primary screen, biochemical, small-molecule microarray, 635/667 nm fluorescence (AID 1132). As to conditions: FST binding, 635 nm fluorescence, higher = more signal.
In assay [16] the target is Fibroblast growth factor 2 (Homo sapiens) (UniProt P09038). The assay can be described thus: FGF2 binders on small-molecule microarrays, primary screen, biochemical, small-molecule microarray, 635/667 nm fluorescence (AID 1133). As to conditions: small-molecule microarray binding, FGF2, fluorescence 635/667; higher = more signal.
Assay [17] is described as follows: mitochondrial membrane potential change in A549 cells, profiling panel, cell-based, JC-1 fluorescence, basal, 24 h, 100 nL (AID 1138).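 Note: A549 lung adenocarcinoma cells under basal conditions with no added stimulus; test concentration not given here.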 As to conditions: higher = more signal.
Assay [18] has as its system Lefty1. Briefly: Lefty1 binders on small-molecule microarrays, primary screen, biochemical, small-molecule microarray, 635/667 nm fluorescence (AID 1139). The following applies: small-molecule microarray binding, fluorescence 635/667; higher = more signal.
The test system of assay [19] is wheat germ agglutinin (Triticum aestivum), Alexa647-labelled. The assay can be described thus: wheat germ agglutinin binders on compound microarrays, profiling panel, artefact control for SMM control-protein annotation, biochemical, small-molecule microarray, 635/667 nm fluorescence (AID 1140).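 Note: score merges 667 nm feature emission with signal to noise over triplicate slides.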 As to conditions: WGA-A647 binding, 635 nm fluorescence, higher = more signal.

Assay [20] concerns the target Luciferin 4-monooxygenase (Photinus pyralis) (UniProt P08659). The assay can be described thus: firefly luciferase enzyme inhibitors, primary screen, biochemical, luminescence, purified enzyme, 2006 set (AID 1141).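 Note: cell-free assay with purified firefly luciferase at 100 ng per well in PBS; test concentration not given here.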 As to conditions: SteadyGlo luminescence, 30 min, higher = more signal, called active from +8 up or from −8 down.

Sequence of Focal adhesion kinase 1 (Homo sapiens) (Q05397 whole entry, looked up): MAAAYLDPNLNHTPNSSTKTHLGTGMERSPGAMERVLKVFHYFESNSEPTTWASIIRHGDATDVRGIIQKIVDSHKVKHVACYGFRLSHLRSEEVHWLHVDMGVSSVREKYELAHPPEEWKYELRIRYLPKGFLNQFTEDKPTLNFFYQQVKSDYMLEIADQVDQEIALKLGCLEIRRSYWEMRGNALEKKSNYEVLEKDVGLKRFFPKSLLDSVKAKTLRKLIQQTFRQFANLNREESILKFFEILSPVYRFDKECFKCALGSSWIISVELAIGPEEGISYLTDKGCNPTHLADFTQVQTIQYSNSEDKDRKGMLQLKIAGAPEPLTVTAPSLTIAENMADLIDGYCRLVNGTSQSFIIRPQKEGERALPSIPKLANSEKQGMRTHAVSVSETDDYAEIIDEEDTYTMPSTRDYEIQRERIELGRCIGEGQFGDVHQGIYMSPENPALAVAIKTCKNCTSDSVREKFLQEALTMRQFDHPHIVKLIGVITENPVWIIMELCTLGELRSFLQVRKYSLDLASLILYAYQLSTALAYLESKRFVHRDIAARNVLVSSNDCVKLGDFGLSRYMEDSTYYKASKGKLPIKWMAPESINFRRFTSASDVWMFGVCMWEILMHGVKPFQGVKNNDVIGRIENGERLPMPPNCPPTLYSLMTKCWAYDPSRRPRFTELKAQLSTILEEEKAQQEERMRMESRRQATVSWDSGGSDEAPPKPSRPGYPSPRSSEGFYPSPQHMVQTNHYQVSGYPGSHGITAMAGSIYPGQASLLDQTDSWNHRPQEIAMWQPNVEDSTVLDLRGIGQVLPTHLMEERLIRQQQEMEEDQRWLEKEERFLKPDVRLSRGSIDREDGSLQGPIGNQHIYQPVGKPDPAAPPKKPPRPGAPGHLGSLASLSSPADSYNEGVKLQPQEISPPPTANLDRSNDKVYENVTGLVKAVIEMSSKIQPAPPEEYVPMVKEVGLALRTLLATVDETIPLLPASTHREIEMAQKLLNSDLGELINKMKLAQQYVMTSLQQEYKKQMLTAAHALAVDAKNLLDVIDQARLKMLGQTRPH
Sequence of Concanavalin-A (Canavalia ensiformis) (P02866 whole entry, looked up): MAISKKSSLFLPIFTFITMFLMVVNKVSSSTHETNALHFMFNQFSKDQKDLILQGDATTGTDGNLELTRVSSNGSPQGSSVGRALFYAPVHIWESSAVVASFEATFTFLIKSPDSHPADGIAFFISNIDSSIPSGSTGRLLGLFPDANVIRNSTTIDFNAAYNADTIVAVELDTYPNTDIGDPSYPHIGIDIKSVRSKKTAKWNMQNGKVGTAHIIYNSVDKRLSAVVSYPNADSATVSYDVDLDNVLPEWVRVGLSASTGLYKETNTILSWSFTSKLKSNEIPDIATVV
Sequence of Fibroblast growth factor 2 (Homo sapiens) (P09038 whole entry, looked up): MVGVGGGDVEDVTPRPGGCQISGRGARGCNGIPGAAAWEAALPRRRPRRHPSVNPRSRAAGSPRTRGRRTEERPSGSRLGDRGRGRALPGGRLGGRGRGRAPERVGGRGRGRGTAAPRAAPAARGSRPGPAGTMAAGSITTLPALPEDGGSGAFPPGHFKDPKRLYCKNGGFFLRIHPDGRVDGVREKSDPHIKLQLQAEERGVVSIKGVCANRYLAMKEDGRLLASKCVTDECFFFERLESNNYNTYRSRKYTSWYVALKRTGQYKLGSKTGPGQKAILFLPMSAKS
Sequence of Albumin (Bos taurus) (P02769 whole entry, looked up): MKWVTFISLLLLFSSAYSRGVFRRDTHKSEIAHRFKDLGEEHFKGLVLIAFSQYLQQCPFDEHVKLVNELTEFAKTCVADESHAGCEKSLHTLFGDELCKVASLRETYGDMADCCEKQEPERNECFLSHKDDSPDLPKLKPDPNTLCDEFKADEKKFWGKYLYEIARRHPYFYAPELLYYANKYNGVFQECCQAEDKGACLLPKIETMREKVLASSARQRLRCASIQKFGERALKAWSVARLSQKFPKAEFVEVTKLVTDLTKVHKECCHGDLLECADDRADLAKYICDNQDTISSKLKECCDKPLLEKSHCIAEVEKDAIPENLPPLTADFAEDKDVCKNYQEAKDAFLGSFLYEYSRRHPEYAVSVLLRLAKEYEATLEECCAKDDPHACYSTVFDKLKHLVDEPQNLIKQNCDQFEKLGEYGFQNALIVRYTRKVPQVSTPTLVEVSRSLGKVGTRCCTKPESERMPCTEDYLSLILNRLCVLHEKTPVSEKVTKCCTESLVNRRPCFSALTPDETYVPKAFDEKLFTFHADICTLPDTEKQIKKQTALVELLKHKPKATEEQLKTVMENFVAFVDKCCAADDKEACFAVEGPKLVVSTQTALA
Sequence of Follistatin (Homo sapiens) (P19883 whole entry, looked up): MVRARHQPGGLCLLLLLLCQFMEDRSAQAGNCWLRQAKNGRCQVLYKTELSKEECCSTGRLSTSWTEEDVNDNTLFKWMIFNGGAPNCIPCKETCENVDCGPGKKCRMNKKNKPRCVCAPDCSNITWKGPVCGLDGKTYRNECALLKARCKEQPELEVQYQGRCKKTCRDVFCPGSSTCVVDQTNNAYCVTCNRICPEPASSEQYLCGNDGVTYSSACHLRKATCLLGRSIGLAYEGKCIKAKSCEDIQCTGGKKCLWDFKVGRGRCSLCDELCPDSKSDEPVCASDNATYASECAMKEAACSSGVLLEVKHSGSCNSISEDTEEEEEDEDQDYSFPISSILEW
Sequence of Luciferin 4-monooxygenase (Photinus pyralis) (P08659 whole entry, looked up): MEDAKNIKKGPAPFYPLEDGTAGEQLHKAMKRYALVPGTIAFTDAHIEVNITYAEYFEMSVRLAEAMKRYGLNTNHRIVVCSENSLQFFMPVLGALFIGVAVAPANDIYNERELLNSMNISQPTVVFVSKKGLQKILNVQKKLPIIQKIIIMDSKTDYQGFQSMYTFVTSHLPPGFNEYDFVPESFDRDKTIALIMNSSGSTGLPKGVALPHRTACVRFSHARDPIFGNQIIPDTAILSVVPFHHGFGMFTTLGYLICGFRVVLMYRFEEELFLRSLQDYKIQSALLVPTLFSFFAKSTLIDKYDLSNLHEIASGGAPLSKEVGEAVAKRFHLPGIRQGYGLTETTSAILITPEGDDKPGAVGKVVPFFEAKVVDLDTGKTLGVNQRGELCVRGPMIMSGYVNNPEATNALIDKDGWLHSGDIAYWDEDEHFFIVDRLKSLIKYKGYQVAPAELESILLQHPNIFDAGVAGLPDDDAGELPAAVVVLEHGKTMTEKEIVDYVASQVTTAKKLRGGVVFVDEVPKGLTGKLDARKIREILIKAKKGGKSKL

Regarding `O=C(O)[C@@H]1[C@@H]2C(=O)N(c3ccccc3)C(=O)[C@@H]2C[C@@H]1Sc1ccccc1`, the composite z-score was -0.037 in assay [1]; -0.0932 in assay [3]; -0.0572 in assay [4]; 0.526 in [5]; 0.796 in assay [6]; 0.627 in [7]. Moreover, the composite z-score in assay [8] is -0.983; in assay [9] it was -1.06; in assay [10] it was -0.607; in [11], -0.102; in assay [12], -0.683; in [13], 0.236. Moreover, the composite z-score in assay [14] was -1.02; in [15], -1.19; in [16], -1.16; in [18] it was -1.07; in [19], 0.627. In addition, in assay [2], the composite Z-score was 0.0618 (inactive). The z-score is -0.677 in assay [17] and 1.35 (inactive) in assay [20].

Consider `CCCCCCc1nc(Cc2cc(OC)c(OC)c(OC)c2)cc2c1[Si](C(C)C)(C(C)C)OC2`, for which the composite z-score in assay [1] was -0.526; in assay [3], -0.0395; in assay [4], -0.153; in assay [5], -0.0134; in assay [6] it was 0.157; in [7], -0.0343. For the same molecule, the composite z-score in assay [8] is 0.239; in assay [9], 0.472; in assay [10] it was 0.524; in assay [11], -0.215; in [12], -0.517; in assay [13], -0.191. In addition, the composite z-score in assay [14] was -0.0217; in assay [15] it was 0.422; in assay [16], 0.521; in assay [18], 0.566; in [19], -0.0555. For the same molecule, in [2], the composite Z-score is 0.0886 (inactive). Further, the figures for the z-score in assay [17] and in assay [20] were 0.185 and 0.809 (inactive), respectively.

For the molecule `C=CCN1Cc2ccccc2[C@@H]2OC(c3ccc(OCCCO)cc3)=N[C@]2(CC=C)C1=O`, the composite z-score is -0.187 in assay [1]; 0.43 in assay [3]; 0.147 in assay [4]; 0.544 in assay [5]; 3.16 in [6]; 0.585 in [7]. Further, the composite z-score stood at 1.22 in [8]; 1.44 in assay [9]; 1.1 in assay [10]; 2.25 in assay [11]; 1.15 in assay [12]; 0.68 in assay [13]. The composite z-score in assay [14] was found to be 0.542; in assay [15], 1.49; in assay [16], 1.57; in assay [18] it was 1.2; in [19], 0.667. The composite Z-score in assay [2] is 1.79 (inactive). Also, the z-score was 2.5 in assay [17] and -1.91 (inactive) in assay [20].

As to `CCOC(=O)[C@@H]1CCCCN1C(=O)C(=O)OC`, the composite z-score in [1] is 0.145; in assay [3] it was -0.0431; in [4] it was -0.274; in assay [5], -0.177; in assay [6], 0.226; in [7], 0.193. Also, the composite z-score was 0.322 in assay [8]; -0.0507 in assay [9]; 0.131 in assay [10]; 0.234 in assay [11]; 0.504 in assay [12]; 0.1 in [13]. Besides, the composite z-score in assay [14] was -0.23; in [15], 0.479; in [16], 0.894; in assay [18], 1.29; in assay [19], -0.48. Moreover, in assay [2], the composite Z-score was -0.587 (inactive). Also, the figures for the z-score in [17] and in assay [20] were -0.309 and 0.0296 (inactive), respectively.

As to `CCCCC(CC)C(O)C1C=CC2C(=O)N(C)C(=O)C2N1Nc1ccccc1` (stereo not given), the composite z-score was 0.928 in assay [1]; 0.0934 in assay [3]; -0.0804 in [4]; 0.655 in [5]; 1.99 in [6]; 0.245 in [7]. Besides, the composite z-score in assay [8] is 1.31; in assay [9], -0.113; in assay [10], 0.586; in [11], 1.51; in [12], 1.21; in [13], 0.592. Moreover, the composite z-score in assay [14] is 0.852; in assay [15] it was 0.22; in [16], -0.364; in assay [18], -0.118; in [19], 0.795. In addition, the composite Z-score in assay [2] is 0.576 (inactive). Besides, the results for the z-score in assay [17] and in [20] were 0.665 and 0.546 (inactive), respectively.

Turning to `CC(C)[Si](C#CCCCC#N)(O[C@H](c1ccccc1)c1cn(Cc2ccccc2)nn1)C(C)C`, the composite z-score is 0.728 in assay [1]; 0.123 in [3]; -0.174 in assay [4]; 0.249 in [5]; 0.691 in assay [6]; 0.272 in [7]. Besides, the composite z-score in assay [8] was 1.16; in assay [9], 0.568; in assay [10] it was 0.536; in assay [11], 1.01; in [12] it was 0.694; in assay [13], -0.359. Moreover, the composite z-score in assay [14] is 0.534; in assay [15], 0.793; in assay [16], 0.725; in [18], 0.809; in [19], 0.235. Moreover, the composite Z-score in assay [2] was -0.535 (inactive). Moreover, the figures for the z-score in assay [17] and in assay [20] were 0.408 and -0.254 (inactive), respectively.

Regarding `COCCOC(=O)N1C(=O)[C@@]2(c3cc(C#CC4(O)CCCCCC4)ccc31)[C@H](C(=O)Nc1nc3ccccc3s1)[C@H]1C(=O)O[C@H](c3ccccc3)[C@H](c3ccccc3)N1[C@@H]2c1ccc(O)cc1`, the composite z-score is 0.25 in assay [1]; 0.188 in assay [3]; -0.088 in [4]; 0.303 in [5]; 1.59 in [6]; 0.713 in [7]. Moreover, the composite z-score in [8] turned out to be 1.3; in assay [9] it was 0.626; in assay [10], 1.18; in assay [11] it was 1.89; in [12], 1.24; in [13] it was 0.783. The composite z-score in [14] turned out to be 0.942; in assay [15], 1.28; in [16], 1.06; in [18], 1.15; in assay [19], 0.275. In addition, the composite Z-score in assay [2] is 0.56 (inactive). Besides, the values for the z-score in assay [17] and in assay [20] were -1.14 and -0.557 (inactive), respectively.

Regarding `CC1CC/C=C\[C@H]2OC34C=CCN(C(C)C)C(=O)[C@H]3N(CCO)C(=O)[C@@H]4C2C(=O)O1` (stereo not given in full), the composite z-score in assay [1] was -0.935; in [3], -0.312; in assay [4], -0.125; in [5], 0.933; in assay [6] it was -0.31; in [7], 0.492. The composite z-score in [8] was -0.175; in assay [9], -1.26; in assay [10] it was -1.8; in [11] it was -0.567; in assay [12] it was -0.724; in [13] it was -0.301. The composite z-score in assay [14] was -1.41; in assay [15], -1.27; in [16] it was -1.03; in assay [18], -0.445; in assay [19], -0.748. Also, the composite Z-score in assay [2] was -0.0467 (inactive). Besides, the z-score in [17] is 0.193; in assay [20], -0.886 (inactive).
